EPAC1 agonist: agonists of human EPAC1. O95398. EPAC1 agonist qHTS, biochemical assay; response scale: 100% = response to 6.5 mM cAMP. Potency, µM (titrated, usually from 154 µM), without a hit: top-dose activation, actives largely listed as activators. 360,000 tested, 0.073% active; note: nearly all actives have a fitted effect of over 60% in size
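Nucleotide exchange assay: 100 nM EPAC1 with 250 nM Rap1B loaded with BODIPY-GDP and 50 uM GDP, room temperature. Fluorescence (480/540 nm) read every 5 min for 30 min; signal change normalized to 6.5 mM cAMP as full agonist.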
USP2a inh: inhibitors of human ubiquitin-specific protease USP2a. AID 463254. 330,000 tested, 0.01% active. Potency, µM (doses to about 38.3 µM), inactives show at the highest dose activity change, negative = inhibition, most hits filed as inhibitors. O75604. USP2 core, Ub-CHOP2 coupled fluorogenic reporter, 485/531;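 note: plate controls were DMSO wells for no effect and full inhibition by NEM control for full effect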
Target sequence (O75604 whole entry, looked up): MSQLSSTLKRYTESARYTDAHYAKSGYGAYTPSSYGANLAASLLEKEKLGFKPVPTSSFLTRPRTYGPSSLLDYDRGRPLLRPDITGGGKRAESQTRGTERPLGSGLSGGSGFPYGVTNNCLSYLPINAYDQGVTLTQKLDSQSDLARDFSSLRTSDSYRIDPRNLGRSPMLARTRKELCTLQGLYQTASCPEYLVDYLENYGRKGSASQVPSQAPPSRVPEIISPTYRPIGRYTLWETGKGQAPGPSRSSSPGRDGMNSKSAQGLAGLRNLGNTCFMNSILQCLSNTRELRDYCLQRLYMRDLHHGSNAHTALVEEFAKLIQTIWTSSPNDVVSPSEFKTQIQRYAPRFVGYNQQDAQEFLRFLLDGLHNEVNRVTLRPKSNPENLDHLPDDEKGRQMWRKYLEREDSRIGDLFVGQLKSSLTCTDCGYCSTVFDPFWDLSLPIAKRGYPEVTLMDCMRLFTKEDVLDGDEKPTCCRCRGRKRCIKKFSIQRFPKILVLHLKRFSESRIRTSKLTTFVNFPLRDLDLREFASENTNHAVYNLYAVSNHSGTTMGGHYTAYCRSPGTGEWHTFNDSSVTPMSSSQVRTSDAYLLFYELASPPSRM
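Cell-free coupled assay: 10nM USP2 core preincubated 30min RT with compound in Tris-HCl pH 8.0/CaCl2/CHAPS buffer, then 25nM Ub-CHOP2 and 25nM reporter substrate; fluorescence (Ex 485/Em 531) read after 60min RT, normalized to NEM inhibition, concentration-response curves fitted.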
EPAC2 ag: EPAC2 (human) agonism | Q8WZA2 | EPAC2 activation, biochemical qHTS; response scale: 100% = 6.5 mM cAMP response | Potency, µM (titrated, usually from 154 µM), for the others: at the highest dose activation, actives largely listed as activators | 360,000 tested, 0.079% active; note: nearly all actives have a fitted effect of over 50% in size
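Nucleotide exchange monitored as fluorescence drop when BODIPY-GDP leaves Rap1B. Reaction: 100 nM EPAC2, 250 nM RAP1B-BODIPY-GDP, 50 uM GDP, room temperature, kinetic read over 30 min. Activity expressed relative to 6.5 mM cAMP.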
EPAC2 antagonist: blocks human EPAC2 exchange factor; Q8WZA2; EPAC2 GEF exchange of Rap1B-BODIPY-GDP, fluorescence; Potency, µM (series often up to 114 µM), for the others: top-dose activity, negative = inhibition, most hits filed as inhibitors; 360,000 tested, 0.18% active; note: % is set by controls: 0 for no effect and ±100 for the full control effect; nearly all actives have a fitted effect of over 45% in size
USP1 inh: USP1/UAF1 (human) deubiquitinase inhibition; recombinant USP1/UAF1, Ub-Rhodamine cleavage fluorescence; Potency, µM (top dose mostly 57.1 µM), inactives show top-dose activity change, negative = inhibition, hits mostly inhibitors; 390,000 tested, 0.23% active; note: % is set by controls: 0 for no effect and ±100 for the full control effect; nearly all actives have a fitted effect of over 60% in size
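Step one: compound is pinned into 1nM USP1/UAF1 in HEPES pH 7.8 buffer with TCEP. Step two: 15 min room-temperature incubation. Step three: Ub-Rho (150nM final) starts cleavage, tracked by fluorescence over six one-minute reads.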
EPAC1 antag: blocks human EPAC1 exchange factor | 360,000 tested, 0.14% active | O95398 | EPAC1 GEF assay, Rap1b-BODIPY-GDP exchange fluorescence | Potency, µM (top dose mostly 115 µM), for inactives: at the top dose activity change, negative = inhibition, usual class: inhibitors;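 note: plate controls were vehicle for no effect and positive control for full effect; nearly all actives have a fitted effect of over 50% in size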
An asterisk follows results filed as active; ? = inconclusive; . = not tested or not shown; [ ] = remark or other dose. Most compounds without a hit are left out; they make up all but 0.44% or so of the library. Calls come from the whole dose curve; as a rule, active = well fitted curve in the direction sought with a large enough effect; inconclusive = small, poorly fitted or top-dose-only effect, or another doubt; inactive = no such curve, though single readings can be large; an effect the other way counts as inactive or inconclusive. Potency is the fitted concentration of half-maximal effect.

SMILES | EPAC1 agonist | USP2a inh | EPAC2 ag | EPAC2 antagonist | USP1 inh | EPAC1 antag
O=[N+]([O-])c1cc([As](=O)(O)c2ccc(O)c([N+](=O)[O-])c2)ccc1O | -4% | 3% | -1% | 18µM* | -12% | 10%
O=C(Nc1ccc(Oc2ccc(Cl)cc2)c(Cl)c1)c1cc(I)cc(I)c1O | -14% | 3% | 4% | ? | ? | 40µM*
CCOC(=O)[C@]12Cc3cc(Cl)ccc3[C@H]1N(C)C(=O)c1ccccc12 | -3% | . | 0% | -22% | . | 15%
O=[N+]([O-])c1cc(-c2ccc([As](=O)(O)O)cc2)ccc1[As](=O)(O)O | . | -2% | . | . | . | .
CCOC(=O)[C@]12Cc3cc(Cl)ccc3[C@H]1N(C(C)C)C(=O)c1ccccc12 | -7% | . | 9% | 17µM* | . | -5%
C=CCn1c(-c2ccc([N+](=O)[O-])cc2)n[nH]c1=S | 3% | 3% | 1% | -11% | 4% | ?
Clc1cc(Cl)c(-c2cc(Cl)c(Cl)cc2Cl)cc1Cl | 1% | 3% | 9% | 4µM* | -22% | -23%
Cc1cc(C)cc(-n2c(O)c(C=Nc3ccc(N4CCOCC4)cc3)c(=O)[nH]c2=S)c1 | 11% | 1% | -4% | 21% | -21% | -24%
CCC(C)NC(=O)c1c(N)n(CCCOC)c2nc3ccccc3nc12 (stereo unspecified) | 3% | -1% | 11% | -7%[57.1 µM] | 32µM* | -4%
Nc1ccc2nonc2c1[N+](=O)[O-] | ? | ? | ? | -1% | 32µM* | 1%
CCc1nc2c(OCc3ccc(C(F)(F)F)cc3)cccn2c1N(C)C(=O)C(C)C | -14% | . | 3% | ? | . | -9%
CN(C)c1ccc(N=Cc2c(O)n(CCC3=CCCCC3)c(=O)[nH]c2=O)cc1 | ? | 19% | 19% | 16% | 0% | 17%
O=c1[nH]c(=S)n(-c2ccc(Br)cc2)c(O)c1C=Nc1ccc(N2CCOCC2)cc1 | -17% | 2% | -4% | 25% | 32µM* | 0%
O=c1cc(C(F)(F)F)c2cc3c4c(c2o1)CCCN4CCC3 | ? | ? | 45µM* | 21% | 375% | 99%
Cc1cc2c(C(F)(F)F)cc(=O)oc2c2c1NCCC2 | 19% | 6% | ? | 23% | ? | 0%
CC(=O)n1cc(C=C2C(=O)NC(=O)NC2=O)c2ccccc21 | 6% | 3% | 12% | 1% | -5% | -26%
CCOc1ccc(N2C(=O)/C(=C/c3ccco3)C(=O)NC2=S)cc1 | -3% | -2% | 3% | ? | 22µM* | 11µM*

Compound activity (PubChem BioAssay)
